Data reported in PubChem BioAssay.

Target: Dihydroorotate dehydrogenase (quinone), mitochondrial (Plasmodium falciparum (isolate 3D7)) (UniProt Q08210)
Experiment: inhibition of P. falciparum DHODH – biochemical, C-terminal His tag, absorbance 600 nm, primary screen (AID 1175);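 also: recombinant parasite enzyme with a five histidine tag at its C terminus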
Details: PfDHODH enzyme, DCIP absorbance 600 nm; higher = more signal, called active from +8 up or from −8 down
Also: test concentration not given here.

Chain of Dihydroorotate dehydrogenase (quinone), mitochondrial (Plasmodium falciparum (isolate 3D7)) (Q08210 whole entry, looked up): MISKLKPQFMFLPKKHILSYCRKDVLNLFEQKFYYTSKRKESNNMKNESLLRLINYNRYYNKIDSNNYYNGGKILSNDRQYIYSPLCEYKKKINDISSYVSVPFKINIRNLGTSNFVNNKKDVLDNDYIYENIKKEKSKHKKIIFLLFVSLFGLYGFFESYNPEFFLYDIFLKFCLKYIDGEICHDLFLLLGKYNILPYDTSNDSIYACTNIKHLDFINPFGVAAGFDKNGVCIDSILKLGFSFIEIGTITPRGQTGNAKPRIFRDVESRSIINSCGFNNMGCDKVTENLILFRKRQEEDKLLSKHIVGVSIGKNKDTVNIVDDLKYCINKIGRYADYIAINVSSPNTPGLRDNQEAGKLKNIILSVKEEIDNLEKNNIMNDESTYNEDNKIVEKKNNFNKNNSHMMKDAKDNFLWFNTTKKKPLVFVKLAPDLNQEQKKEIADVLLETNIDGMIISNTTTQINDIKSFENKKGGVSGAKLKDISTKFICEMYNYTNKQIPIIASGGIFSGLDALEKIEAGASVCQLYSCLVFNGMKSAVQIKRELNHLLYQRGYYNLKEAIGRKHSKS

Composite z-score, inactive:
COCCn1c(C(=O)N2CCCC2)cc2c1C[C@H]1CN(C(=O)c3ccccc3)[C@@](Cc3ccccc3)(C(=O)OC)[C@@H]21 0.132
CCCC[C@@H](O)C1=C(COC)Cn2c(=O)n(-c3ccccc3)c(=O)n2[C@H]1CO -1.45
CN(C)C(=O)[C@]1(Cc2ccccc2)N=C(c2ccc(OCCCO)cc2)O[C@@H]1c1ccccc1 0.179
COc1ccc([Si](C)(C)[C@H]2[C@H](CCO)O[C@@]3(C(=O)N(Cc4ccc(N5CCOC5=O)cc4)c4ccccc43)[C@@H]2C)cc1 1.02
C=CCC(OC(C)=O)[C@@H]1[C@@H](N(Cc2cccc3ccccc23)C(=O)c2ccc(-c3ccccc3)cc2)c2cc(OCCCO)ccc2N1C(=O)c1ccc2ccccc2n1 (stereo partly drawn) -0.318
C=CC[C@@]1(C(=O)O)N=C(c2ccc(OCCCO)cc2)O[C@@H]1c1ccccc1CN=[N+]=[N-] -0.0013
COC(=O)c1c(CC[C@@H](CO)NC(=O)N[C@@H](Cc2ccccc2)Cn2cc(-c3cncn3C)nn2)oc(C(C)=O)c1C(=O)OC -2.95
COC(=O)Cn1c(C(=O)N(C)C)cc2c1C[C@H]1CN(C(=O)c3ccccc3)[C@@](Cc3ccc(OC)cc3)(C(=O)OC)[C@@H]21 0.072
CCCC=C(CCC)[C@@H](NS(=O)(=O)c1ccc(Cl)cc1)c1ccccc1 -0.532
COc1ccc(CCNC(=O)[C@@H]2c3ccccc3C(=O)N(CC34CC5CC(CC(C5)C3)C4)[C@H]2c2ccc(CO)cc2)cc1 0.12
NC(=O)N1C(=O)C2C(C1=O)C1C=C(CCCO)C2C(c2ccc(CN3CCCC3)cc2)N1Cc1cccc(OC(F)(F)F)c1 (stereo not drawn) -4.9
COc1ccc([Si](C)(C)[C@H]2[C@H](CCn3cc([C@H](O)c4ccccc4)nn3)O[C@@]3(C(=O)N(c4ccccc4)c4ccccc43)[C@@H]2C)cc1 0.413
CCCC=C(CCC)[C@@H](NC(=O)c1ccccc1)c1ccc(C(=O)OC)cc1 -5.83

Test system: not listed separately
Experiment: inhibition of PAO1 biofilm formation – strain PAO1, LB-PBS medium, absorbance 600 nm, primary screen (AID 1176)
Details: P. aeruginosa PAO1 growth/biofilm, A600, 12 h; higher = more signal

z-score, inactive:
COC(=O)[C@@]1(Cc2ccc(F)cc2)[C@H]2c3cc(C(=O)N(C)C)n(CCN4CCOCC4)c3C[C@H]2CN1C(=O)c1ccccc1 0.0818
C[N+](C)(C)CCCCCCNC(=O)[C@@H]1C[C@@H]2C(=O)N[C@@H](Cc3ccccc3)C(=O)N2[C@@H]1c1ccc(O)cc1 0.615
CO[C@H]1O[C@H](CO)[C@@H](OC(=O)Nc2ccc(C(F)(F)F)cc2)[C@H](OC(=O)Nc2ccccc2-c2ccccc2)[C@@H]1OC(=O)Nc1ccccc1-c1ccccc1 0.77
C=C(CCCC)/C(=C/C[C@H](OC(C)=O)c1cccc(OCCO)c1)c1cc(C(=O)OC)ccc1OC 0.473
COc1ccc([Si](C)(C)[C@H]2[C@H](CCn3cc([C@H](O)c4ccccc4)nn3)O[C@@]3(C(=O)N(C)c4c(Br)cc(C)cc43)[C@@H]2C)cc1 1.03
COCCOC(=O)N1C(=O)[C@@]2(c3cc(C#CC4(O)CCCCCC4)ccc31)[C@H](C(=O)N1CCc3cc(OC)c(OC)cc3C1)[C@H]1C(=O)O[C@H](c3ccccc3)[C@H](c3ccccc3)N1[C@@H]2c1ccc(O)cc1 1.18
C=CCOC(=O)[C@H]1[C@@H]2C(=O)O[C@@H](c3ccccc3)[C@@H](c3ccccc3)N2[C@@H](c2ccc(OCCOC(=O)[C@H]3C[C@H]4C(=O)NCC(=O)N4[C@H]3c3ccc(O)cc3)cc2)[C@]12C(=O)Nc1ccc(I)cc12 2.83
COCCOC(=O)N1C(=O)[C@@]2(c3cc(C#CC4=CCCCC4)ccc31)[C@H](c1ccc(OCCO)cc1)N1[C@H](c3ccccc3)[C@H](c3ccccc3)OC(=O)[C@H]1[C@@H]2C(=O)N1CCCCCCC1 3.23
CCOC(=O)C1=C(C(=O)OCC)N(S(=O)(=O)CC[Si](C)(C)C)[C@H](c2ccccc2)CC1 0.201
C=CCC(OC(C)=O)[C@@H]1[C@@H](N(Cc2cc3ccccc3o2)C(=O)c2ccc(-c3ccccc3)cc2)c2cc(OCCCO)ccc2N1C(=O)c1ccc2ccccc2n1 (stereo partly drawn) 0.35
O=C1O[C@@H](c2ccccc2)[C@@H](c2ccccc2)N2[C@@H](c3ccc(O)cc3)[C@]3(C(=O)Nc4ccc(C#CC5=CCCCC5)cc43)[C@@H](C(=O)N3CCCCCCC3)[C@H]12 1.22
COCCOC(=O)N1C(=O)[C@@]2(c3cc(C#CCC(C(=O)OC)C(=O)OC)ccc31)[C@H](C(=O)N1CCc3cc(OC)c(OC)cc3C1)[C@H]1C(=O)O[C@H](c3ccccc3)[C@H](c3ccccc3)N1[C@@H]2c1ccc(O)cc1 -0.0757
C=C(/C(=C/C[C@H](OC(=O)c1ccncc1)c1ccccc1OCCO)c1cc(C(=O)OC)ccc1OC)C(C)C 0.297
NCCCC[C@@H]1NC(=O)[C@H]2C[C@@H](C(=O)O)[C@@H](c3cccc(OCCO)c3)N2C1=O 0.628
CCCCN1CC=CC23O[C@@H]4/C=C\CCC(C)OC(=O)C4[C@H]2C(=O)N(C(C)CO)[C@@H]3C1=O (stereo partly drawn) 0.301
CC(=O)c1ccc(C(O)C2C=CC3C(=O)NC(=O)C3N2Nc2ccc(Cl)cc2Cl)cc1 (stereo not drawn) 0.835
C[N+](C)(C)CCCC[C@@H]1NC(=O)[C@H]2C[C@@H](C(=O)NCCCCCNC(=O)CS)[C@@H](c3ccc(O)cc3)N2C1=O 0.82
CN(C)CCCCNC(=O)[C@H]1C[C@H]2C(=O)N[C@@H](Cc3ccccc3)C(=O)N2[C@H]1c1cccc(OCCO)c1 -0.254
NC(=O)NCC#Cc1ccc2c(c1)[C@]1(C(=O)N2)[C@H](C(=O)Nc2nc3ccccc3s2)[C@H]2C(=O)O[C@H](c3ccccc3)[C@H](c3ccccc3)N2[C@@H]1c1ccc(OCCO)cc1 3.99
CC(C)CNC(=O)[C@@H]1c2ccccc2C(=O)N(Cc2ccccc2Cl)[C@H]1c1ccc(CO)cc1 0.0435
C=CCNC(=O)[C@H]1[C@@H]2C(=O)O[C@@H](c3ccccc3)[C@@H](c3ccccc3)N2[C@@H](c2ccc(O)cc2)[C@]12C(=O)Nc1ccc(C#CC3=CCCCC3)cc12 1.41
CN(C)C(=O)[C@]1(Cc2ccccc2CN=[N+]=[N-])N=C(c2ccc(OCCCO)cc2)O[C@@H]1c1ccccc1N=[N+]=[N-] 0.0533
COCCn1c(C(=O)N2CCCC2)cc2c1C[C@H]1CN(C(=O)c3ccccc3)[C@@](Cc3ccccc3)(C(=O)OC)[C@@H]21 0.535
CCCC[C@@H](O)C1=C(COC)Cn2c(=O)n(-c3ccccc3)c(=O)n2[C@H]1CO -0.131
CN(C)C(=O)[C@]1(Cc2ccccc2)N=C(c2ccc(OCCCO)cc2)O[C@@H]1c1ccccc1 -0.304
COc1ccc([Si](C)(C)[C@H]2[C@H](CCO)O[C@@]3(C(=O)N(Cc4ccc(N5CCOC5=O)cc4)c4ccccc43)[C@@H]2C)cc1 2.02
C=CCC(OC(C)=O)[C@@H]1[C@@H](N(Cc2cccc3ccccc23)C(=O)c2ccc(-c3ccccc3)cc2)c2cc(OCCCO)ccc2N1C(=O)c1ccc2ccccc2n1 (stereo partly drawn) 0.35
C=CC[C@@]1(C(=O)O)N=C(c2ccc(OCCCO)cc2)O[C@@H]1c1ccccc1CN=[N+]=[N-] -0.043
COC(=O)c1c(CC[C@@H](CO)NC(=O)N[C@@H](Cc2ccccc2)Cn2cc(-c3cncn3C)nn2)oc(C(C)=O)c1C(=O)OC -1.25
COC(=O)Cn1c(C(=O)N(C)C)cc2c1C[C@H]1CN(C(=O)c3ccccc3)[C@@](Cc3ccc(OC)cc3)(C(=O)OC)[C@@H]21 -0.0424
CCCC=C(CCC)[C@@H](NS(=O)(=O)c1ccc(Cl)cc1)c1ccccc1 1.97
COc1ccc(CCNC(=O)[C@@H]2c3ccccc3C(=O)N(CC34CC5CC(CC(C5)C3)C4)[C@H]2c2ccc(CO)cc2)cc1 0.565
NC(=O)N1C(=O)C2C(C1=O)C1C=C(CCCO)C2C(c2ccc(CN3CCCC3)cc2)N1Cc1cccc(OC(F)(F)F)c1 (stereo not drawn) -0.66
COc1ccc([Si](C)(C)[C@H]2[C@H](CCn3cc([C@H](O)c4ccccc4)nn3)O[C@@]3(C(=O)N(c4ccccc4)c4ccccc43)[C@@H]2C)cc1 0.131
CCCC=C(CCC)[C@@H](NC(=O)c1ccccc1)c1ccc(C(=O)OC)cc1 2.23
